Experimental findings from PubChem BioAssay (NCI) are described below.

Values joined by “and” are separate entries in the source; they are usually repeats but may differ in a detail not shown here. Identical values can stand only once. Compounds without any hit were thinned out: in the full panel of roughly 83,000, 20% have a hit.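 Values shown are percent growth following 48 h exposure of cells in 96-well plates to a single concentration of compound; below 10 was considered active.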 Unmarked numbers belong to inactive results. Active and inactive are the calls of the source.

Test systems include NCI-H23 lung; NCI-H226 lung; NCI-H322M lung; HOP-62 NSCLC; NCI-H460 lung; NCI-H522 lung; A549/ATCC NSCLC; 786-0 renal; COLO 205 colon; DU-145 prostate; K-562 leukemia; MALME-3M melanoma; MDA-MB-231 breast; RXF 393 renal; SF-268 CNS; SF-295 CNS; SF-539 CNS; UACC-257 melanoma; M14 melanoma; HOP-92 NSCLC.
What all share (experiment): NCI-60 one-dose screen, 48 h (100 = growth as untreated, 0 = no growth, -100 = all killed)
Settings in all cases: 10 µM

Regarding `NC(Cc1ccccc1)c1ccccc1` (stereo not given), the growth is 97.7% and 105% in the experiment with NCI-H23 lung; 91.9% and 97.7% in the experiment on NCI-H226 lung; 102% and 103% in the experiment on NCI-H322M lung; 105% in the experiment on HOP-62 NSCLC; 107% and 111% with NCI-H460 lung; 94.5% in the experiment on NCI-H522 lung. For the same compound, the growth in the experiment on A549/ATCC NSCLC was 111%; with 786-0 renal, 97.4% and 98.4%; with COLO 205 colon it was 103% and 105%; with DU-145 prostate, 117% and 120%; in the experiment on K-562 leukemia, 108% and 94.4%; in the experiment with MALME-3M melanoma it was 106% and 109%. Also, the growth with MDA-MB-231 breast was 102% and 95%; in the experiment with RXF 393 renal, 105% and 109%; in the experiment on SF-268 CNS it was 106% and 103%; in the experiment with SF-295 CNS, 102% and 104%; in the experiment on SF-539 CNS it was 103% and 97.2%; with UACC-257 melanoma it was 106% and 95.4%. The growth in the experiment with M14 melanoma is 95.1% and 94%.
Take `CC/C(=C/c1ccc(OC)cc1OC)[N+](=O)[O-]`: the growth was 59% in the experiment on NCI-H23 lung; 111% with NCI-H226 lung; 90.3% in the experiment on NCI-H322M lung; 74% in the experiment on HOP-62 NSCLC; 49.5% in the experiment on NCI-H460 lung; -41.7% (active) in the experiment on NCI-H522 lung. Besides, the growth in the experiment with A549/ATCC NSCLC was 65.1%; in the experiment on 786-0 renal, -53% (active); with COLO 205 colon it was -40.7% (active); in the experiment with DU-145 prostate, 39.1%; in the experiment with K-562 leukemia, 3.65% (active); with MALME-3M melanoma, 8.59% (active). Besides, the growth in the experiment on MDA-MB-231 breast is 18.4%; in the experiment with RXF 393 renal, -59.6% (active); in the experiment with SF-268 CNS, 41.5%; with SF-295 CNS, 101%; in the experiment with SF-539 CNS it was -1.55% (active); with UACC-257 melanoma it was 45.8%. For the same compound, in the experiment on M14 melanoma, the growth was 54%.
Consider `CCOP(=O)(OCC)C(O)c1ccccc1Cl` (stereo not given), for which the growth in the experiment on NCI-H23 lung is 99.4%; with NCI-H226 lung, 98.1%; in the experiment on NCI-H322M lung it was 93.8%; in the experiment with HOP-62 NSCLC it was 109%; in the experiment on NCI-H460 lung, 102%; with NCI-H522 lung it was 95.7%. Moreover, the growth with A549/ATCC NSCLC was 105%; with 786-0 renal, 102%; in the experiment with COLO 205 colon, 107%; with DU-145 prostate, 97.7%; in the experiment with K-562 leukemia, 97.7%; with MALME-3M melanoma it was 86.8%. Further, the growth with MDA-MB-231 breast is 118%; with SF-268 CNS it was 100%; in the experiment on SF-295 CNS, 112%; in the experiment with SF-539 CNS, 91.1%; in the experiment with UACC-257 melanoma, 106%; in the experiment with M14 melanoma it was 103%.
On to `COc1cc([C@@H]2c3cc4c(c(O)c3C[C@H]3COC(=O)[C@@H]32)OCO4)cc(OC)c1OC`, for which the growth in the experiment on NCI-H23 lung is 17.3%; with NCI-H226 lung, 48.8%; in the experiment on NCI-H322M lung, 21.9%; in the experiment on NCI-H460 lung it was 0.25% (active); in the experiment on HOP-92 NSCLC, -31.4% (active); in the experiment with NCI-H522 lung it was -25% (active). For the same compound, the growth in the experiment with A549/ATCC NSCLC is 24.9%; in the experiment on 786-0 renal, -69.8% (active); in the experiment on COLO 205 colon, -69.5% (active); in the experiment on DU-145 prostate it was -28.2% (active); in the experiment with K-562 leukemia it was 7.73% (active); in the experiment on MALME-3M melanoma it was 40.4%. The growth in the experiment on MDA-MB-231 breast was 21%; in the experiment on RXF 393 renal, 14.3%; in the experiment on SF-268 CNS, 21.5%; in the experiment with SF-295 CNS, -22.2% (active); in the experiment on SF-539 CNS, -18% (active); in the experiment on UACC-257 melanoma it was 57.5%. Besides, the growth in the experiment on M14 melanoma was -66.3% (active).
On to `C=C1C(=O)O[C@@H]2C[C@@H](C)[C@@H]3C=CC(=O)[C@@]3(C)[C@@H](O)[C@H]12`, for which the growth in the experiment with NCI-H23 lung was -36.3% (active); in the experiment with NCI-H226 lung, -38.6% (active); with NCI-H322M lung, -24.7% (active); in the experiment with HOP-62 NSCLC it was -44.6% (active); in the experiment on NCI-H460 lung, -26.4% (active); with NCI-H522 lung, -81.2% (active). In addition, the growth is -3.45% (active) in the experiment on A549/ATCC NSCLC; -71.6% (active) in the experiment on 786-0 renal; -95% (active) with COLO 205 colon; -100% (active) in the experiment with DU-145 prostate; -56.9% (active) with K-562 leukemia; -76.6% (active) with MALME-3M melanoma. Besides, the growth was -63.2% (active) in the experiment on MDA-MB-231 breast; 1.51% (active) with RXF 393 renal; -45% (active) with SF-268 CNS; -35.8% (active) in the experiment with SF-295 CNS; -73.3% (active) with SF-539 CNS; 1.25% (active) in the experiment on UACC-257 melanoma. Also, the growth with M14 melanoma was -64.8% (active).
With `CC(=O)[O][Hg][c]1c(C)c(C)cc(C)c1C`, the growth with NCI-H23 lung is -45.3% (active); with NCI-H226 lung, -5.8% (active); with NCI-H322M lung it was 3.3% (active); in the experiment with HOP-62 NSCLC, -82.6% (active); in the experiment on NCI-H460 lung, -16.7% (active); with NCI-H522 lung, -96.4% (active). Moreover, the growth in the experiment on A549/ATCC NSCLC is 91.5%; in the experiment on 786-0 renal, 19%; with COLO 205 colon it was -9.36% (active); in the experiment with DU-145 prostate, -61% (active); with K-562 leukemia, -10.1% (active); in the experiment with MDA-MB-231 breast it was -51.5% (active). For the same compound, the growth is -45.5% (active) in the experiment on RXF 393 renal; -74.4% (active) in the experiment on SF-268 CNS; 13.6% in the experiment on SF-295 CNS; 41.9% with SF-539 CNS; -64.1% (active) in the experiment on UACC-257 melanoma; -87% (active) in the experiment with M14 melanoma.
In the case of `C[CH2][Hg][S]c1ccccc1C(=O)O`, the growth with NCI-H23 lung was 11.3%; in the experiment with NCI-H226 lung it was -53.4% (active); in the experiment with NCI-H322M lung, 66.2%; with HOP-62 NSCLC, 47.2%; in the experiment with NCI-H460 lung, 36%; in the experiment with NCI-H522 lung, -77.2% (active). Further, the growth in the experiment with A549/ATCC NSCLC is 35%; in the experiment with 786-0 renal it was 1.68% (active); in the experiment on COLO 205 colon it was -100% (active); with DU-145 prostate, -28.6% (active); in the experiment with K-562 leukemia, -4.39% (active); with MALME-3M melanoma it was -96.4% (active). Besides, the growth was -5.17% (active) in the experiment with MDA-MB-231 breast; -96.8% (active) in the experiment with RXF 393 renal; -18.6% (active) in the experiment on SF-268 CNS; 97.2% with SF-295 CNS; -98.5% (active) with UACC-257 melanoma; -67.1% (active) in the experiment on M14 melanoma.
